According to ChEMBL document CHEMBL1961873, “Compounds: GSK PKIS; Assays: Nanosyn kinase panel” (2012):

Assays:
[1] = molecular target: T1, Serine/threonine-protein kinase D2 (Homo sapiens) (UniProt Q9BZL6); conditions: at 1 µM;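 also: mean value of PRKD2 inhibition, from the GSK PKIS screening panel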
T1 sequence (whole entry): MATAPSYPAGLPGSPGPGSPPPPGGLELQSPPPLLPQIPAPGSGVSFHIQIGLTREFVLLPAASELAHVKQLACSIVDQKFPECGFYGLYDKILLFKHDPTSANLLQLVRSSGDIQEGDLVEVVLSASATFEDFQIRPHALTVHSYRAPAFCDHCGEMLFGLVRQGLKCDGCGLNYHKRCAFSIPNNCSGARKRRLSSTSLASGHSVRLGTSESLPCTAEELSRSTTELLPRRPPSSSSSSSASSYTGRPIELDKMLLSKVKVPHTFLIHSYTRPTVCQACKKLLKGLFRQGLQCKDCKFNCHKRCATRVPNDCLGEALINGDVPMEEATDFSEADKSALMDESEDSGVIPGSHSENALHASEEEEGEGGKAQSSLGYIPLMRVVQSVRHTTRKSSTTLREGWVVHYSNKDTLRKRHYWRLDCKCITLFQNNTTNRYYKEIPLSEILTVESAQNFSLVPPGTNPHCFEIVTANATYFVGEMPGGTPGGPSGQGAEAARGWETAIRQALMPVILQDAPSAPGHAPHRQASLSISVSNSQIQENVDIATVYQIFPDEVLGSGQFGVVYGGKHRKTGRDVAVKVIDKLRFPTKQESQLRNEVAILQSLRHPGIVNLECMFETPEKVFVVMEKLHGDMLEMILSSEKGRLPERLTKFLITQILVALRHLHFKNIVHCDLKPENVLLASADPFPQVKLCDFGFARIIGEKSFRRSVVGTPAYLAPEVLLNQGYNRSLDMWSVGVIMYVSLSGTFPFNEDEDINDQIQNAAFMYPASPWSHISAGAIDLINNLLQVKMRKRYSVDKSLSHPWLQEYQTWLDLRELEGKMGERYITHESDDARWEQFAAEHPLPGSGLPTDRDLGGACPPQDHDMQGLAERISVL

[2] = molecular target: T2, Serine/threonine-protein kinase D3 (Homo sapiens) (UniProt O94806); conditions: at 0.1 µM
T2 sequence (whole entry): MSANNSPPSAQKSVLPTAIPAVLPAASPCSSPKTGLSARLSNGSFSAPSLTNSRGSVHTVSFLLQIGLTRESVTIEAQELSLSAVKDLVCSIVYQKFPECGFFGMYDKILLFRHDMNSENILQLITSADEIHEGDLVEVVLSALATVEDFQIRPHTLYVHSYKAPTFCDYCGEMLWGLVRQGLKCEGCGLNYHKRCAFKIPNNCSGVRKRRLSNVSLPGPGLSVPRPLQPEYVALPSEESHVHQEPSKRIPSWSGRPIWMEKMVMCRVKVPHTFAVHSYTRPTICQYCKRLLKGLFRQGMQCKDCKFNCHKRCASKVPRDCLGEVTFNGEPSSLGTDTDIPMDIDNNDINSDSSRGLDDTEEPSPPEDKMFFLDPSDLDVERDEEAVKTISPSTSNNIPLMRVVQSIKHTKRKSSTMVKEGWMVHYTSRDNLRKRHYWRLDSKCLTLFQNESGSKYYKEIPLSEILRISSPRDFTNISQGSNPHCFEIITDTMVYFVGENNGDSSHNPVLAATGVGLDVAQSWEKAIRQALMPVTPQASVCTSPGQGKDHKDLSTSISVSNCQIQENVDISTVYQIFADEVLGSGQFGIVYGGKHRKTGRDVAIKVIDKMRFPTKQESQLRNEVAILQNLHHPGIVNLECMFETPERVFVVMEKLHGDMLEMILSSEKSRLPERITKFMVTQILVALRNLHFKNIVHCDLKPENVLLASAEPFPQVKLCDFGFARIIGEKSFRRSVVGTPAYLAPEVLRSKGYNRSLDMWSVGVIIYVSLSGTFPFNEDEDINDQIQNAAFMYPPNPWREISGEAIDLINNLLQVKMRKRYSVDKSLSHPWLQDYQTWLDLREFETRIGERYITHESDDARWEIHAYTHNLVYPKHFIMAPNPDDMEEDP

[3] = molecular target: T2, Serine/threonine-protein kinase D3 (Homo sapiens); conditions: at 1 µM
[4] = molecular target: T3, cGMP-dependent protein kinase 1 (Homo sapiens) (UniProt Q13976); conditions: at 0.1 µM
T3 sequence (whole entry): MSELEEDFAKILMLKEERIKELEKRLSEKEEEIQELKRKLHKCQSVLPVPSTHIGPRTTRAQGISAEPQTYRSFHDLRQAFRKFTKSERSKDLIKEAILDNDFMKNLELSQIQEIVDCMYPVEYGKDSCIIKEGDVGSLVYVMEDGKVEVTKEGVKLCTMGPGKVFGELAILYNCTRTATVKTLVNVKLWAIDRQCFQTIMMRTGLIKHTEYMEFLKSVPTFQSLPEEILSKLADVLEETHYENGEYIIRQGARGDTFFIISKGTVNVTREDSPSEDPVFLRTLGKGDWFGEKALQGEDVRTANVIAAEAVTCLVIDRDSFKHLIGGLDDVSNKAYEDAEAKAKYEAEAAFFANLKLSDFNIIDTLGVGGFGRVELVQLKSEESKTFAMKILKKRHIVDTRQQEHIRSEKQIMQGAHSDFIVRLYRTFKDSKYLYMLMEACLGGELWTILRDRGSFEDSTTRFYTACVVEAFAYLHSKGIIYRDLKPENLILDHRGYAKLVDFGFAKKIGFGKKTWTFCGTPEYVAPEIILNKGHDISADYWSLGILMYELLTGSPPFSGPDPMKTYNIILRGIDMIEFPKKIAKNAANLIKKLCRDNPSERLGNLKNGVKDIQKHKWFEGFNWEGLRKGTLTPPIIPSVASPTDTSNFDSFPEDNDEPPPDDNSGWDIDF

[5] = molecular target: T3, cGMP-dependent protein kinase 1 (Homo sapiens); conditions: at 1 µM
[6] = molecular target: T4, cGMP-dependent protein kinase 2 (Homo sapiens) (UniProt Q13237); conditions: at 0.1 µM
T4 sequence (whole entry): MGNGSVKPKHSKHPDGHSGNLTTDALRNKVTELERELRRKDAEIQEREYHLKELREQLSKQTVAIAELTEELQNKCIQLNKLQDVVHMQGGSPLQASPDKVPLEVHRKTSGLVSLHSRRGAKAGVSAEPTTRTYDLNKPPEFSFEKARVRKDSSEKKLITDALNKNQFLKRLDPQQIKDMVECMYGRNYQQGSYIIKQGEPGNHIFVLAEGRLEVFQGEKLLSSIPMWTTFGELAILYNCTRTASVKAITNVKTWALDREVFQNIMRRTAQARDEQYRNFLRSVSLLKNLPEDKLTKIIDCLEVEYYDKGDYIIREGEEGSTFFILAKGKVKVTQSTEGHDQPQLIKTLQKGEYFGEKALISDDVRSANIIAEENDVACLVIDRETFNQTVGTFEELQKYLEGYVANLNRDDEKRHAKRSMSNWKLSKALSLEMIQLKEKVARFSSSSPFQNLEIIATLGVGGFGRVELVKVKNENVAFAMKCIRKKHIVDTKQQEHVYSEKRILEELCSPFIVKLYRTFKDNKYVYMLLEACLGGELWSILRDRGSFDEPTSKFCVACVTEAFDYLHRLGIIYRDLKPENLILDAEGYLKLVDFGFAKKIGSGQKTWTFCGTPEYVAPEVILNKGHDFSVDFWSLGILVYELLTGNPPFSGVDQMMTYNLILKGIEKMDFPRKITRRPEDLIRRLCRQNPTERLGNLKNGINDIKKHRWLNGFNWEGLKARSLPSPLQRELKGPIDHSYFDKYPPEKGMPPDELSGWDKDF

[7] = molecular target: T4, cGMP-dependent protein kinase 2 (Homo sapiens); conditions: at 1 µM
[8] = molecular target: T5, cAMP-dependent protein kinase catalytic subunit PRKX (Homo sapiens) (UniProt P51817); conditions: at 0.1 µM
T5 sequence (whole entry): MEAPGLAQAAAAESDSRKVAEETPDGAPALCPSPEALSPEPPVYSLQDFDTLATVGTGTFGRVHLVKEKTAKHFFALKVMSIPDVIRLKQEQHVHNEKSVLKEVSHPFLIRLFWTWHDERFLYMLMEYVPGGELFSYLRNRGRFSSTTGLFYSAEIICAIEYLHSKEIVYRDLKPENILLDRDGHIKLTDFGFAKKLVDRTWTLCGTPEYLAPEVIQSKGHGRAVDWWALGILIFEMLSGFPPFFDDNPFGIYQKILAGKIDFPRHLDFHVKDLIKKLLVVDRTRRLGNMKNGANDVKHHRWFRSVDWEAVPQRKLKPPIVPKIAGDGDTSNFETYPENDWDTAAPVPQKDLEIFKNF

[9] = molecular target: T5, cAMP-dependent protein kinase catalytic subunit PRKX (Homo sapiens); conditions: at 1 µM
[10] = molecular target: Rho-associated protein kinase 1 (Homo sapiens) (UniProt Q13464); conditions: at 0.1 µM
Sequence of Rho-associated protein kinase 1 (Homo sapiens) (Q13464 2-1354 limits assumed): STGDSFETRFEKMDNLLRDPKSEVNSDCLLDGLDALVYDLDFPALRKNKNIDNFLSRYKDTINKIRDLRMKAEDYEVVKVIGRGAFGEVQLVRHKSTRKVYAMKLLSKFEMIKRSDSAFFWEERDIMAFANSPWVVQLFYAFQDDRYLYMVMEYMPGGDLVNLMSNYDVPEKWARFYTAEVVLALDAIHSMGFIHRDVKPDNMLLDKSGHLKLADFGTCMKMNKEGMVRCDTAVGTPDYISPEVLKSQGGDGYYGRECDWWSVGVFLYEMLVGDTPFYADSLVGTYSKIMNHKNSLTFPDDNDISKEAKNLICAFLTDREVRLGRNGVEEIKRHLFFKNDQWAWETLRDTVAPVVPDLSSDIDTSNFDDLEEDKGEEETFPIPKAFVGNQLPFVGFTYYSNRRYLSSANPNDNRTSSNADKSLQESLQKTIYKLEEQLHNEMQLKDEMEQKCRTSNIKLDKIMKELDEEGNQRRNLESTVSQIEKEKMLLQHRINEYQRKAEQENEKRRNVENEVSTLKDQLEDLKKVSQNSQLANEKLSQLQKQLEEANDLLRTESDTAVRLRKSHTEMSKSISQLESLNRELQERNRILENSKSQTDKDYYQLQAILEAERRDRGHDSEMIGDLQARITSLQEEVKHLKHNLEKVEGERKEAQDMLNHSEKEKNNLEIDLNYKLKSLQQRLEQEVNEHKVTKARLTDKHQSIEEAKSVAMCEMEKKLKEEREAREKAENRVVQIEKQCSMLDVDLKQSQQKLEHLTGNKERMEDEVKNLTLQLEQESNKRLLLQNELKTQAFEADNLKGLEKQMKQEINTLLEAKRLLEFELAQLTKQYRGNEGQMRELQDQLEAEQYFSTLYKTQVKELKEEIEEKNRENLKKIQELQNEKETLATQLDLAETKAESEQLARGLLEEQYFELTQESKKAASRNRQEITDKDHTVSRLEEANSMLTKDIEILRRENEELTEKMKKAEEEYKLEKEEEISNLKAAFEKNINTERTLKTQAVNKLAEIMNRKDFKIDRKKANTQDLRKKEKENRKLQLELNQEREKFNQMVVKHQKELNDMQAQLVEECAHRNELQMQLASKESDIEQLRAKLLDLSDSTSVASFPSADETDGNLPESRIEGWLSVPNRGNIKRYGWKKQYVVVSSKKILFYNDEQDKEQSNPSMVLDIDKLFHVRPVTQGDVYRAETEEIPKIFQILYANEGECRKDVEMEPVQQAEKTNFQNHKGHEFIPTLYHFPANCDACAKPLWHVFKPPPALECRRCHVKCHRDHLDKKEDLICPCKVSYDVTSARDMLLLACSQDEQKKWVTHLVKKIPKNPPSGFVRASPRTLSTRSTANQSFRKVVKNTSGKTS

[11] = molecular target: Rho-associated protein kinase 1 (Homo sapiens) (UniProt Q13464); conditions: at 1 µM
[12] = molecular target: Rho-associated protein kinase 2 (Homo sapiens) (UniProt O75116); conditions: at 0.1 µM
Sequence of Rho-associated protein kinase 2 (Homo sapiens) (O75116 whole entry, looked up): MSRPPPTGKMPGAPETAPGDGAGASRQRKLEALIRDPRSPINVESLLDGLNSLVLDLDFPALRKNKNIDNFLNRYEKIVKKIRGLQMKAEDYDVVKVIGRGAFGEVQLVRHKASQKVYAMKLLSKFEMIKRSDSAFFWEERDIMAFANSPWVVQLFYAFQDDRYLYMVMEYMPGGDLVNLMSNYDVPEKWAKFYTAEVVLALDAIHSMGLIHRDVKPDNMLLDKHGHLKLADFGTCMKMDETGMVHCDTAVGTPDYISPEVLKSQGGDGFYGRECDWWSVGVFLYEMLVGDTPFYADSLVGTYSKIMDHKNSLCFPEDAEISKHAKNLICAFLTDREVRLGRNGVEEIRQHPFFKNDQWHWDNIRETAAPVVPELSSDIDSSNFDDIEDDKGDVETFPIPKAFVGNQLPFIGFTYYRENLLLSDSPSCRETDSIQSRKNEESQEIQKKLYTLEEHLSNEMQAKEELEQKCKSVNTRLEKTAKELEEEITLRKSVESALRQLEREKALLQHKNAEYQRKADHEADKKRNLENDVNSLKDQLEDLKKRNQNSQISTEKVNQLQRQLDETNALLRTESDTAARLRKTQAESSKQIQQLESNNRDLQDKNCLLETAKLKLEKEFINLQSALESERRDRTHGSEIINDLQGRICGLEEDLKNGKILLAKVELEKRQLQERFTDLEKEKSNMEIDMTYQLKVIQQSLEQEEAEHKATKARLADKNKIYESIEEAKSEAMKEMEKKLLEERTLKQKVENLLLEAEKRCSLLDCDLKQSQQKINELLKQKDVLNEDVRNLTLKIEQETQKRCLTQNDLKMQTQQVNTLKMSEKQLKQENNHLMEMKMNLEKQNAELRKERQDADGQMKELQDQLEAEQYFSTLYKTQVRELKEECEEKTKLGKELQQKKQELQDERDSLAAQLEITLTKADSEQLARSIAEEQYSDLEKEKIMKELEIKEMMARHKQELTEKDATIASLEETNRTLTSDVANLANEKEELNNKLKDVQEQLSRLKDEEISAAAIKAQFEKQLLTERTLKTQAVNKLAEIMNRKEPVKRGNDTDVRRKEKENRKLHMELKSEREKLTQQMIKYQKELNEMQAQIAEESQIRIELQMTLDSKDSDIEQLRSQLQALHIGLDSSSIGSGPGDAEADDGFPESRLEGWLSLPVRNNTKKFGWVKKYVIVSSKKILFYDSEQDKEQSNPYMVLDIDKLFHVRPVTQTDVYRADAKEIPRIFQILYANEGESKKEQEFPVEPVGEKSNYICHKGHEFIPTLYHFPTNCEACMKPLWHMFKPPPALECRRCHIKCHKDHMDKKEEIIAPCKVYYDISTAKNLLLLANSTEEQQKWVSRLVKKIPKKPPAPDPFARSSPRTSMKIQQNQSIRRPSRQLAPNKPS

[13] = molecular target: Rho-associated protein kinase 2 (Homo sapiens) (UniProt O75116); conditions: at 1 µM
[14] = molecular target: Ribosomal protein S6 kinase alpha-1 (Homo sapiens) (UniProt Q15418); conditions: at 0.1 µM
Sequence of Ribosomal protein S6 kinase alpha-1 (Homo sapiens) (Q15418 whole entry): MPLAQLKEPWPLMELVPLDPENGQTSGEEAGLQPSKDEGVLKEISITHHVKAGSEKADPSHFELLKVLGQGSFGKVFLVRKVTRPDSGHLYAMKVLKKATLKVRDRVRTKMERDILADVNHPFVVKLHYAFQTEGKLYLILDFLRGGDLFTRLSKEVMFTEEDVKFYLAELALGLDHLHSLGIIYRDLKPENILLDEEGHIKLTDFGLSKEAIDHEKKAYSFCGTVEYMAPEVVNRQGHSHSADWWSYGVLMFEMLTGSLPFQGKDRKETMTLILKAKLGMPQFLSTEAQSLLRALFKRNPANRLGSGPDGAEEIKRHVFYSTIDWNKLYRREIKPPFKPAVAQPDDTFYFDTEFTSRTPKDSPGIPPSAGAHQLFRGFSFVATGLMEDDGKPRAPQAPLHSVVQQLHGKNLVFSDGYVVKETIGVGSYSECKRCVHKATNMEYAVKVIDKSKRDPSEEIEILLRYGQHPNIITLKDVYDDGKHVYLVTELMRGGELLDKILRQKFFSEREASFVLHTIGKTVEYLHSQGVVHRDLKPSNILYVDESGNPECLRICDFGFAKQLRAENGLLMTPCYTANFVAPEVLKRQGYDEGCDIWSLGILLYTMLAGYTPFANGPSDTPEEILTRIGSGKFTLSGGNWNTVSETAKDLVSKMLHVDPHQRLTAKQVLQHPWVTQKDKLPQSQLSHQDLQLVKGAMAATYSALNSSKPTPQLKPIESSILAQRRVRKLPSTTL

[15] = molecular target: Ribosomal protein S6 kinase alpha-1 (Homo sapiens) (UniProt Q15418); conditions: at 1 µM
[16] = molecular target: Ribosomal protein S6 kinase alpha-3 (Homo sapiens) (UniProt P51812); conditions: at 0.1 µM
Sequence of Ribosomal protein S6 kinase alpha-3 (Homo sapiens) (P51812 whole entry): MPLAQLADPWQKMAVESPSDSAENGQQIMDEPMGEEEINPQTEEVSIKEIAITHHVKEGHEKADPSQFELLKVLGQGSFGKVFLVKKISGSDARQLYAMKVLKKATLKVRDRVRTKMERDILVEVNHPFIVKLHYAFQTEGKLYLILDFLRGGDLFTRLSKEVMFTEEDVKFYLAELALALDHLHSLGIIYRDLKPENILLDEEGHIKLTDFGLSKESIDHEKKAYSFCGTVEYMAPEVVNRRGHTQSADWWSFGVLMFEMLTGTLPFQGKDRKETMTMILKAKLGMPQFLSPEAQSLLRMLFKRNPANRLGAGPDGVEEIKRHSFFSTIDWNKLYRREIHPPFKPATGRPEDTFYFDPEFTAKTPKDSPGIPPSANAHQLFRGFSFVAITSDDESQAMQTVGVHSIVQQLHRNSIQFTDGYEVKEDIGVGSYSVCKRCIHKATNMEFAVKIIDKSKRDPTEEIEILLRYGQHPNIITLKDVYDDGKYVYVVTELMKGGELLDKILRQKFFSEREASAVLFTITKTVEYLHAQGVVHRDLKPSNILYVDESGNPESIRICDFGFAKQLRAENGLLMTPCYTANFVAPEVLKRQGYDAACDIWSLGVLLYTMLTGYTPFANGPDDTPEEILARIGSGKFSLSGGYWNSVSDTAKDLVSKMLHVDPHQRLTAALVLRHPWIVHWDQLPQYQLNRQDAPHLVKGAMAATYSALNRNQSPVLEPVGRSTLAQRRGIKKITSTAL

[17] = molecular target: Ribosomal protein S6 kinase alpha-3 (Homo sapiens) (UniProt P51812); conditions: at 1 µM
[18] = molecular target: Ribosomal protein S6 kinase alpha-2 (Homo sapiens) (UniProt Q15349); conditions: at 0.1 µM
Sequence of Ribosomal protein S6 kinase alpha-2 (Homo sapiens) (Q15349 whole entry): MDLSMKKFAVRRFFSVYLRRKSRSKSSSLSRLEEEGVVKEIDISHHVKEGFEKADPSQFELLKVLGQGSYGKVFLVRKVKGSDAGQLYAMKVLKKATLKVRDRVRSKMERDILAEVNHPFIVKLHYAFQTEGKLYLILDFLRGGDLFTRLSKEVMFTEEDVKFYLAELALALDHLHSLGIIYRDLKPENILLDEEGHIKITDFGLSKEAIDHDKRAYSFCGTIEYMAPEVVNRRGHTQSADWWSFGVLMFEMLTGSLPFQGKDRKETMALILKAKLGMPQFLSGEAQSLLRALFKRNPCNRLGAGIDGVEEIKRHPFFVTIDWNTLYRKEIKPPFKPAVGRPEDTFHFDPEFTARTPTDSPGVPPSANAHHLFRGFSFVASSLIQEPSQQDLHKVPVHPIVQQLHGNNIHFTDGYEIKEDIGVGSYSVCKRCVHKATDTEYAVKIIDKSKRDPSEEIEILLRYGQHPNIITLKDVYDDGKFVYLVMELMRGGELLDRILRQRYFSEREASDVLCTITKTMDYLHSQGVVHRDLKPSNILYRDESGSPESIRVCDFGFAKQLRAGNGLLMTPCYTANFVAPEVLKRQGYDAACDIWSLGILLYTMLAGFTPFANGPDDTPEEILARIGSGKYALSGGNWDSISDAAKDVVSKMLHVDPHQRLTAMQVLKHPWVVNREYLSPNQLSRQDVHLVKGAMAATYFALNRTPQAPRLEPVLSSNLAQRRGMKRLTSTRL

[19] = molecular target: Ribosomal protein S6 kinase alpha-2 (Homo sapiens) (UniProt Q15349); conditions: at 1 µM
[20] = molecular target: Ribosomal protein S6 kinase alpha-6 (Homo sapiens) (UniProt Q9UK32); conditions: at 0.1 µM;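 also: reported value is the mean inhibition of RSK4, from the GSK PKIS kinase inhibitor screen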

SMILES	inhibition [1]	inhibition [2]	inhibition [3]	inhibition [4]	inhibition [5]	inhibition [6]	inhibition [7]	inhibition [8]	inhibition [9]	inhibition [10]	inhibition [11]	inhibition [12]	inhibition [13]	inhibition [14]	inhibition [15]	inhibition [16]	inhibition [17]	inhibition [18]	inhibition [19]	inhibition [20]
CN(C)CCCNc1nccc(-c2c(-c3ccc(F)cc3)nn3cc(C(F)(F)F)ccc23)n1	0.34%	-1.49%	-0.32%	1.15%	3.76%	1.88%	3.07%	1.15%	-0.47%	0.76%	1.8%	1.71%	3.88%	2.04%	4.02%	0.68%	2.23%	1.91%	3.08%	0.86%
O=C(NCC1CC1)c1ccc(-c2cccc(C(=O)NC3CC3)c2)cc1	2.14%	2.87%	1.81%	3.32%	1.97%	1.23%	0.42%	0.49%	-0.06%	1.17%	2.85%	2.43%	1.11%	-0.06%	0.15%	0.89%	-1.16%	0.67%	0.58%	0.55%
Nc1nccc(-c2c(-c3ccc(F)cc3)ncn2C2CCC(O)CC2)n1 (stereo not given)	23.3%	-0.31%	19.4%	-1.29%	0.27%	-0.66%	-0.24%	-0.76%	-0.96%	0.4%	0.73%	-1.47%	-1.96%	-0.24%	2.78%	-0.92%	-0.98%	-0.62%	0.59%	-0.21%
COc1ccc(-c2ccc3c(NC(=O)C4CC4)n[nH]c3n2)cc1	1.69%	1.45%	1.7%	1.26%	1.97%	0.63%	0.65%	1.66%	3.81%	0.53%	-0.75%	1.6%	3.71%	0.22%	2.59%	1.62%	3%	1.1%	1.69%	0.83%
Fc1ccc(-c2ncn(C3CCNCC3)c2-c2ccnc(Oc3ccc4c(c3)OCO4)n2)cc1	9.53%	5.01%	9.26%	2.62%	2.47%	3.43%	2.62%	1.9%	2.4%	2.94%	5.2%	4.88%	8.46%	1.84%	3.67%	-0.4%	2.18%	2.81%	4.39%	0.63%
Fc1ccc(-c2ncn(C3CCNCC3)c2-c2ccnc(Oc3ccc(Oc4ccccc4)cc3)n2)cc1	5.64%	5.21%	7.01%	4.81%	7.25%	3.21%	4.62%	2.43%	3.21%	2.39%	1.68%	2.53%	3.69%	3.01%	2.7%	1.73%	2.37%	3.61%	3.8%	2.38%
